D1 PAM: enhances dopamine response at the human D1 receptor; HEK293 TREx D1 cells, calcium flux, dopamine EC20 potentiation; potentiation, % at 10 µM; 360,000 compounds, 0.036% hits; AID 504651; in the data active = potentiation above about 30%
TRHR agonist: activates the human TRH receptor; P34981; TRHR cells, calcium flux fluo-8, FDSS agonist mode; activation, % at 2 µM; 360,000 compounds, 0.18% hits; AID 493084
Target sequence (P34981 whole entry, looked up): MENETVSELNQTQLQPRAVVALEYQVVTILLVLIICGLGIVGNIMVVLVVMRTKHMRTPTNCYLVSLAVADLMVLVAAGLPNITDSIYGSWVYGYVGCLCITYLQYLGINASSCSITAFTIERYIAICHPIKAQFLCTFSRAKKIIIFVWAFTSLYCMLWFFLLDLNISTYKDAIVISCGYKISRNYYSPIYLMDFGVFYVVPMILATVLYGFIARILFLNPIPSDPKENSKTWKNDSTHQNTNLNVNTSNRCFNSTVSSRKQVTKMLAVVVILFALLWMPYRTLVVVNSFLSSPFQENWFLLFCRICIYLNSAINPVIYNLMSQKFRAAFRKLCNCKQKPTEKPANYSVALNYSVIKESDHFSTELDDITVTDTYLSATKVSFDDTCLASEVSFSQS
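Steps: seed TRHR cells overnight; add fluo-8 no-wash Ca dye, RT 30 min–1.5 h; record 10 s baseline; pin-transfer compounds; monitor fluorescence 1 cycle/s for the agonist window. Calcium increases flag candidate agonists.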
TRHR PAM: allosterically enhances the human TRH receptor; P34981; TRHR cells, fluo-8 calcium fluorescence, EC20 TRH enhancement; enhancement, % at 2 µM; 360,000 compounds, 0.66% hits; in the data active = enhancement above about 30%
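TRHR-expressing cells loaded with fluo-8 calcium dye were read kinetically (ex 480/em 530) during compound addition, then stimulated with an EC20 of TRH (10 nM final). Enhancement of the Gq-mediated intracellular calcium response was scored.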
D1 ag: human D1 receptor agonism; activation, % at 2 µM; P21728; HEK293 T-REx D1 cells, calcium flux, agonist mode; 360,000 compounds, 1% hits; AID 504660
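Inducible HEK293 T-REx D1 cells, force-coupled to calcium signalling, were plated at 4000 cells/well with tetracycline and held overnight at 30 C. After no-wash calcium dye loading, compound-evoked calcium rise over 180 s flagged agonists.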
D1 antag: human D1 dopamine receptor antagonism. P21728. HEK293 TREx D1 cells, calcium flux, dopamine EC80; hits give low values. activity change, negative = inhibition, % at 10 µM. 360,000 compounds, 3.2% hits. AID 504652; in the data active = activity change below about -30%
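Compound effects on dopamine-evoked calcium signalling were measured in tetracycline-induced HEK293 Trex D1 cells. Dopamine at EC80 followed a 180 s compound pre-read, and fluorescence was tracked kinetically for 180 s more.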
Each line names hits and unclear results; the compound was inactive in the other large screens; ! = not confirmed by another sample. Only some compounds are listed: those with a hit (about 4.6% of all), similar ones and a draw of the others. Cut-off read from the data, not from the text of the source, unless noted: active = activation above about 30%; inactive = the rest.

Cc1c(NC(=O)CSc2nnnn2-c2ccc(F)cc2)c(=O)n(-c2ccccc2)n1C	none
Cc1ccc(CNC(=O)Cn2c(=O)n(-c3ccc(Cl)cc3)c(=O)c3c(C)c(C)sc32)cc1	none
CCCNC(=S)Nc1ccc(Oc2ccccc2)cc1	none
CC(C)NC(=S)Nc1ccc(Oc2ccccc2)cc1	D1 ag 30
C/C(CC(=O)N1CCN(C=O)CC1)=N\NC(=O)c1ccc(Cl)cc1	none
Cc1ccc(NC(=O)COC(=O)Cc2c[nH]c3ccccc23)cc1F	none
O=C(Nc1sc2c(c1C(=O)O)CCCCC2)c1ccccc1F	none
Cc1ccc(-n2nc(C(=O)N3CCCCC3)c(=O)n(C)c2=O)cc1	none
CCc1ccc(NC(=O)c2ccc3c(c2)nnn3CC)cc1	none
Cc1cccc(Nc2cc(C)c3c(O)cccc3n2)c1C	D1 antag -92.4
CCCCN(C)C(=O)c1cn(CC)c2ccc(S(=O)(=O)N(C)C)cc2c1=O	D1 antag -31 (no result: D1 PAM)
CC1CCN(c2ccc(S(=O)(=O)N3CCC(C)CC3)cc2N)CC1	none
Cc1ccccc1C(=O)Nc1nnc(S(=O)(=O)N(C)Cc2ccc(Cl)cc2)s1	TRHR PAM 43, D1 antag -31
Cn1c(=O)oc2cc(S(=O)(=O)NCCN3CCN(c4ccccc4F)CC3)ccc21	D1 antag -75
COc1cccc2sc(N(CCCN(C)C)C(=O)c3ccc(S(=O)(=O)N4CCCc5ccccc54)cc3)nc12	D1 ag 39
CC(C)(C)c1ccc(Cn2c(=N)n(CC(O)c3ccco3)c3ccccc32)cc1 (stereo unspecified)	D1 ag 72
COc1ccc(NC(=O)c2cnc3sc(N4CCOCC4)nn3c2=O)c(OC)c1	none
COc1ccc(Cc2nnc(SC(C)C(=O)Nc3ccc(F)cc3Cl)o2)cc1 (stereo unspecified)	none
CC(=O)Nc1ccc(S(=O)(=O)N(C)Cc2ccccc2)cc1	none
Cc1cccc(NS(=O)(=O)c2ccc(C(=O)NCC3CCCO3)cc2)c1C (stereo unspecified)	none
CC(=O)N1CCSc2ccc(S(=O)(=O)NCc3ccc(F)cc3)cc21	D1 antag -30.5
CCN1C(=O)c2ccccc2Sc2ccc(NC(=O)c3ccc(C#N)cc3)cc21	none
CC1(OC(=O)C2CCCC2)C(=O)C=C2C=C(c3ccsc3)N(CC3CC3)C=C2C1=O (stereo unspecified)	D1 antag -33
Cc1nc2ccc(S(=O)(=O)NC(C(=O)Nc3nc4ccc(Cl)cc4s3)C(C)C)cc2s1 (stereo unspecified)	D1 antag -41 (no result: D1 PAM)
CCOC(=O)C1CCN(C(=O)Cn2c(=O)oc3cc(S(=O)(=O)N4CCCC4)ccc32)CC1	none
Cc1ccccc1Cn1ccc(NC(=O)CCSc2nc(-c3ccco3)cc(C(F)(F)F)n2)n1	none
O=C(Nc1ccccc1C(=O)O)c1ccc(NC(=O)C2CC2)cc1	none
CCOc1ccc(NC(=O)Cn2c(=O)c(CNc3ccc(OC)cc3)cc3ccc(OC)cc32)cc1	none
COc1ccccc1OCCSc1nc(N)cc(N)n1	D1 antag -84.4
COc1ccc(C(=O)NCc2nnc(SCC(=O)Nc3ccc(C)cc3)n2-c2ccccc2)cc1	none
CC1CCN(c2ccc3c(c2)S(=O)(=O)c2cccc(C(=O)NCc4ccc(F)cc4)c2C3=O)CC1	TRHR agonist 78.2, D1 ag 336.7
CCCNC(=O)C1CC(=O)N(c2ccc(OCc3ccc(F)cc3)cc2)C1 (stereo unspecified)	D1 antag -36
CCc1sc(C(=O)Nc2ncccc2C)cc1C	TRHR PAM 30.0
COc1cc(/C=N/NC(=O)CCN2CCCCC2)ccc1O	TRHR PAM 34
Cc1nc2nc(NC(=O)c3ccc(F)cc3)[nH]n2c(=O)c1Cc1ccccc1	none
COc1ccccc1NC(=O)CSc1ncn[nH]1	none
CCOC(=O)SC1=N/C(=C\c2ccc(N(C)C)cc2)C(=O)S1	D1 ag 33
CC(C)(C)C1(O)CC(C(F)(F)F)=NN1C(=O)Cc1ccc([N+](=O)[O-])cc1 (stereo unspecified)	D1 antag -34.0
COc1ccc(NC(=O)Nc2cccc(C)n2)c(OC)c1	TRHR PAM 33!
Cc1ccc(S(=O)(=O)N(C)C)cc1NC(=S)NC(C)CCC(C)C (stereo unspecified)	D1 antag -59
Cc1cc(/C=N/NC(=O)COc2cccc3cccnc23)c(C)n1-c1ccc(O)cc1	none
CCOC(=O)Cn1cc(/C=C(\C#N)C(=O)N2CCOCC2)c2ccccc21	none
COc1cc(NC(=O)c2cc(OC)c(OC)c(OC)c2)ccc1NC(=O)c1cccs1	none
Cc1nc2ccccc2n1S(=O)(=O)c1ccc(Br)cc1	D1 antag -44
Cc1cc(OCC(=O)OCC(=O)NC2CCCC2)ccc1Cl	D1 antag -36
Cc1ccc(Cl)cc1NC(=O)C1CCCN(S(=O)(=O)c2cccc3cccnc23)C1 (stereo unspecified)	none
Cc1sc2ncnc(NCC3CCCO3)c2c1C (stereo unspecified)	D1 antag -30
Cc1ccc(C(=O)Nc2c(C)nc3ccccn3c2=O)cc1C	none
Cc1nc(-c2ccc(F)cc2)sc1CCNC(=O)c1cccs1	D1 antag -64
CCCC1=NN2C(=N)/C(=C\c3ccc(SCc4ccco4)o3)C(=O)N=C2S1	D1 ag 63.0
COc1ccc(/C=N/NC(=O)c2cccc(NC(C)=O)c2)c(OC)c1	none
CCOc1ccccc1N1CC(c2nc3ccccc3n2CCCCOc2ccccc2)CC1=O (stereo unspecified)	D1 ag 31
O=C(CCC1CCCC1)N1CCN(S(=O)(=O)c2ccc(Br)cc2)CC1	D1 antag -31
COc1ccc(CNc2ccc(Br)cc2)cc1	none
S=C(Nc1ccc2nsnc2c1)NC1CCCCC1	D1 ag 46
Cc1noc2ncnc(NCCc3ccccc3)c12	none
CCn1nc(C)c(CNC(=O)CCc2nnc(Cc3c[nH]c4ccccc34)o2)c1C	D1 antag -49
CC(C)CNC(=S)N1CCN(c2nc(-c3ccc(Cl)cc3)cs2)CC1	D1 antag -30
CC(=O)c1c(C)[nH]c(C(=O)Nc2cccc(S(=O)(=O)N3CCOCC3)c2)c1C	none
